From PubChem BioAssay
Many of the other results were omitted from the sample, so hits are more common in it than they were.
TDP1 cell CPT – DT40-hTDP1 cell growth loss with CPT. chicken DT40 Tdp1-/-;hTDP1 cells + 20 nM CPT, ATP luminescence, 48 h. AID 686979. Potency, µM (titrated, usually from 46.2 µM), hits mostly inhibitors. 420,000 tested, 12% active; also: nearly all actives have a fitted effect of over 55% in size
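Cell growth measured by CellTiter-Glo luminescence after a minimum 48 h, 37 C compound exposure with 20 nM CPT in Tdp1-knockout DT40 cells stably expressing hTDP1, seeded 400/well; qHTS titration format.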
IL1B secr inh – blocks inflammasome-driven IL-1 beta release; THP-1 LPS/ATP IL-1B secretion, AlphaLISA, 16 h; stronger effect = lower value; 360,000 tested, 4.7% active; activity change, % at 57.5 µM; in the data active = activity change below about -50%; inconclusive = mostly about -30% to -49%
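Secreted IL-1B measured by AlphaLISA bead assay after 16 h compound exposure of THP-1 cells; compounds (final up to 57.5 uM) added 1 h before LPS (250 ng/mL) and ATP (1.25 mM) stimulation; lower signal means less secretion.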
HT1080 IDH1KD tx – kills HT-1080 cells with IDH1 knockdown. HT-1080 IDH1 knockdown viability, ATP luminescence, 48 h. Potency, µM (top dose mostly 46.1 µM), usual class: cytotoxic. AID 686971. 360,000 tested, 2% active
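Using the IDH1-knockdown HT-1080 line run in the same batch and compound series as the NT line, viability after 48 h at 37 °C was determined by CellTiter-Glo luminescence and expressed as % activity.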
ALOX12 inh – ALOX12 (human) lipoxygenase inhibition | purified 12hLO, xylenol orange hydroperoxide absorbance | Potency, µM (top dose mostly 108 µM), usual class: inhibitors | 580,000 tested, 1.1% active | P18054
Target sequence (P18054 whole entry, looked up): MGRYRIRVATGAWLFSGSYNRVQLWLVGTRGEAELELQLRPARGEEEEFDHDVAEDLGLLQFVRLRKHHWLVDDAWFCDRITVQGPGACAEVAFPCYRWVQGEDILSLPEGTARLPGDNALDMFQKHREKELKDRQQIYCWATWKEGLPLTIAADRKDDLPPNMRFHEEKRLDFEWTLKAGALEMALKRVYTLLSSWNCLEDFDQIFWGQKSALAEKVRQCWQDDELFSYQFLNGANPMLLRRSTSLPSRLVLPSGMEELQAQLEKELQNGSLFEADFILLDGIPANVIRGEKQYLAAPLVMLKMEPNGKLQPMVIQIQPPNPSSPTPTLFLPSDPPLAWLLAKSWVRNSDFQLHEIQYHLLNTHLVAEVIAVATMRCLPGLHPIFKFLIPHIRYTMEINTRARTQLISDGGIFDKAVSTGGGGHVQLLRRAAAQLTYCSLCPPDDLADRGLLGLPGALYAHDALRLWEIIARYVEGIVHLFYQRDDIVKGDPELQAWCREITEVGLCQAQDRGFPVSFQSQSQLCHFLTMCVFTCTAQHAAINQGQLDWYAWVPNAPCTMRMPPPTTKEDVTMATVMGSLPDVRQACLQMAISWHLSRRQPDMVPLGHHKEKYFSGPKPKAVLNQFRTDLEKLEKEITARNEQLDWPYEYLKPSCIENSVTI
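Purified human 12hLO (150 nM final) in 25 mM Hepes, 0.01% Triton X-100, pH 7.0 was preincubated 15 min at room temperature with compound. Then 40 uM arachidonic acid was added, 30 min. Hydroperoxide was read by Fe-XO absorbance ratio 573/405 nm.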
TDP1 cell noCPT – qHTS for Inhibitors of human tyrosyl-DNA phosphodiesterase 1 (TDP1): qHTS in cells in absence of CPT; Potency, µM (titrated, usually from 46.2 µM), usual class: inhibitors; DT40 Tdp1-/- hTDP1 cells, no CPT, ATP luminescence, 48 h; 420,000 tested, 15% active; also: nearly all actives have a fitted effect of over 55% in size
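No-CPT arm: Tdp1-/-;hTDP1 DT40 cells (400/well) plus compounds, incubated ≥48 hr at 37 °C. Readout CellTiter-Glo luminescence.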
HT1080-NT tox – kills 2HG-producing HT-1080-NT fibrosarcoma cells. 360,000 tested, 1.6% active. Potency, µM (doses to about 46.1 µM), hits mostly cytotoxic. AID 686970. HT-1080-NT fibrosarcoma viability, CellTiter-Glo ATP luminescence, 48 h;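 also: NT is the 2HG producing partner of a matched IDH1 knockdown line; nearly all actives have a fitted effect of over 55% in size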
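Viability by CellTiter-Glo luminescence after 48 h compound exposure at 37C of HT-1080-NT cells (750/well, RPMI, 5% FBS). % activity scaled between DMSO wells and medium-only wells, then curve-fitted and categorized by curve class.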
Each line names hits and unclear results; the compound was inactive in the other large screens; ! = not active in a repeat. Unless noted, calls follow the shape of the dose curve; as a rule, active = well fitted curve in the direction sought with a large enough effect; inconclusive = small, poorly fitted or top-dose-only effect, or another doubt; inactive = no such curve, though single readings can be large; an effect the other way counts as inactive or inconclusive.

O=C(O)CCC(=O)N1N=C(c2ccsc2)CC1c1ccccc1 (stereo not drawn)	none (no result: TDP1 cell CPT, IL1B secr inh, HT1080 IDH1KD tx, TDP1 cell noCPT, HT1080-NT tox)
COCCn1c2nc(=O)n(-c3ccccc3)c(=O)c-2nc2ccccc21	TDP1 cell CPT inconclusive, HT1080 IDH1KD tx inconclusive, TDP1 cell noCPT 12µM
O=C(OCC(=O)N1CCN(C(=O)c2ccco2)CC1)c1cn(-c2ccccc2)nc1-c1ccccc1	TDP1 cell CPT inconclusive, IL1B secr inh -62, TDP1 cell noCPT inconclusive
COc1cc(C)c(C)cc1S(=O)(=O)NCC(C)O (stereo not drawn)	none (no result: TDP1 cell CPT, IL1B secr inh, HT1080 IDH1KD tx, TDP1 cell noCPT, HT1080-NT tox)
COc1cc(-c2noc(C)c2C#Cc2nccn2C)cc(OC)c1OC	TDP1 cell CPT 16µM, HT1080 IDH1KD tx inconclusive, TDP1 cell noCPT 13µM, HT1080-NT tox inconclusive
CC(Sc1ccccc1)C(=O)NC1CCCCC1 (stereo not drawn)	none (no result: TDP1 cell CPT, IL1B secr inh, HT1080 IDH1KD tx, TDP1 cell noCPT, HT1080-NT tox)
CCOc1ccc(-n2c(-c3ccccc3)c[n+]3c2CCCCC3)cc1	TDP1 cell CPT 0.15µM, IL1B secr inh -56, HT1080 IDH1KD tx 13µM, TDP1 cell noCPT 0.029µM, HT1080-NT tox inconclusive
Cc1ccc(NC(=O)CSc2cn(CC(=O)N3CCCCCC3)c3ccccc23)cc1	TDP1 cell noCPT inconclusive (no result: IL1B secr inh, HT1080 IDH1KD tx, HT1080-NT tox)
CCOC(=O)c1c(-c2ccc(C)o2)csc1N	ALOX12 inh inconclusive
CCOc1ccc(NS(=O)(=O)c2ccc(NC(=S)NC(=O)CC(C)C)cc2)cc1	TDP1 cell CPT inconclusive, ALOX12 inh inconclusive, TDP1 cell noCPT inconclusive, HT1080-NT tox inconclusive
CCCNC(=O)C(C)NC(=O)Cc1ccc(S(=O)(=O)N2CCCCC2)cc1 (stereo not drawn)	ALOX12 inh 20µM (no result: TDP1 cell CPT, IL1B secr inh, HT1080 IDH1KD tx, TDP1 cell noCPT, HT1080-NT tox)
COc1ccc(N2CCN(C(=O)c3ccc4c(c3)[nH]c(=S)n3c5ccccc5nc43)CC2)cc1	none (no result: TDP1 cell CPT, IL1B secr inh, HT1080 IDH1KD tx, TDP1 cell noCPT, HT1080-NT tox)
CCOC(=O)C1CCCN(c2c(Nc3ccc(C)c(C)c3)c(=O)c2=O)C1 (stereo not drawn)	TDP1 cell CPT 16µM, ALOX12 inh inconclusive, TDP1 cell noCPT inconclusive
CC(Cc1cccs1)NC(=S)Nc1ccc(Cl)cc1 (stereo not drawn)	TDP1 cell CPT inconclusive, IL1B secr inh -96, HT1080 IDH1KD tx inconclusive, ALOX12 inh 40µM, TDP1 cell noCPT inconclusive, HT1080-NT tox inconclusive
Cc1cc(/C=C/C(=O)c2ccc(F)cc2)cc(C)c1O	ALOX12 inh 45µM (no result: TDP1 cell CPT, IL1B secr inh, HT1080 IDH1KD tx, TDP1 cell noCPT, HT1080-NT tox)
CCC(CC)C(=O)O	none (no result: TDP1 cell CPT, IL1B secr inh, HT1080 IDH1KD tx, TDP1 cell noCPT, HT1080-NT tox)
COc1ccccc1N1CCN(C(c2ccccc2)c2nnc(-c3ccccc3Cl)o2)CC1 (stereo not drawn)	TDP1 cell CPT 29.1µM, TDP1 cell noCPT inconclusive (no result: IL1B secr inh, HT1080 IDH1KD tx, HT1080-NT tox)
Cc1cnc(-c2ccccc2)n1C1CCCN(C(=O)COc2ccc(F)cc2)C1 (stereo not drawn)	none (no result: TDP1 cell CPT, IL1B secr inh, HT1080 IDH1KD tx, TDP1 cell noCPT, HT1080-NT tox)
Cc1cc(C)n2c(NC3CCCC3)c(-c3cc4ccccc4o3)nc2n1	TDP1 cell CPT inconclusive, ALOX12 inh inconclusive, TDP1 cell noCPT inconclusive
Cc1nc2ccccc2c(=O)n1/N=C/c1cn[nH]c1-c1ccccc1	TDP1 cell CPT inconclusive, TDP1 cell noCPT 15µM
COc1ccc(C)cc1NC(=O)Nc1ccccc1	IL1B secr inh inconclusive, ALOX12 inh inconclusive
COc1cc2oc(=O)cc(-c3cccc(-c4cccc(C)c4)c3)c2c(OC)c1OC	TDP1 cell CPT inconclusive, HT1080 IDH1KD tx inconclusive, ALOX12 inh inconclusive, TDP1 cell noCPT 23µM, HT1080-NT tox inconclusive
CCCN(C(=O)c1ccc2c(=O)n3c(nc2c1)CCCCC3)c1cccc(Cl)c1	TDP1 cell CPT inconclusive, TDP1 cell noCPT 16.4µM (no result: IL1B secr inh, HT1080 IDH1KD tx, HT1080-NT tox)
COc1ccc(C)cc1Nc1n[n+](-c2ccccc2)c(-c2c(OC)ccc3ccccc23)s1	TDP1 cell CPT 5.8µM, IL1B secr inh -75, HT1080 IDH1KD tx inconclusive, ALOX12 inh inconclusive, TDP1 cell noCPT 5.2µM, HT1080-NT tox inconclusive
NC(=O)C1CCCN(C(=O)CCc2ncc(-c3ccc(F)cc3)o2)C1 (stereo not drawn)	none (no result: TDP1 cell CPT, IL1B secr inh, HT1080 IDH1KD tx, TDP1 cell noCPT, HT1080-NT tox)
COc1ccccc1CNC(=O)CCc1ccccc1	TDP1 cell CPT inconclusive, TDP1 cell noCPT 18µM
CSc1nc2ncc3c(n2n1)CC1c2ccccc2CCN1C3=O (stereo not drawn)	TDP1 cell CPT inconclusive, TDP1 cell noCPT inconclusive
CC(NC(=O)c1n[nH]c(=O)c2ccccc12)c1nnc2n1CCCCC2 (stereo not drawn)	none (no result: TDP1 cell CPT, IL1B secr inh, HT1080 IDH1KD tx, TDP1 cell noCPT, HT1080-NT tox)
CC1CCCC(NC(=O)C2CC(=O)N(Cc3ccccc3)C2)C1C (stereo not drawn)	none
C/C(CC(=O)Nc1cc(Cl)cc(Cl)c1)=N\NC(=O)c1cccnc1	none (no result: TDP1 cell CPT, IL1B secr inh, HT1080 IDH1KD tx, TDP1 cell noCPT, HT1080-NT tox)
CCSc1nc(N2CCCCC2)c2c(c1C#N)CCCC2	TDP1 cell CPT inconclusive, TDP1 cell noCPT 16µM
Cc1c(Cl)c(C(=O)Nc2sc3c(c2C#N)CCC3)nn1C	none (no result: TDP1 cell CPT, IL1B secr inh, HT1080 IDH1KD tx, TDP1 cell noCPT, HT1080-NT tox)
Cc1cc(C(=O)Nc2cccc(C)c2C)c2c(C)nn(-c3cccc(F)c3)c2n1	none (no result: IL1B secr inh, HT1080 IDH1KD tx, HT1080-NT tox)
